The values that follow come from PubChem BioAssay (EPA / NIEHS).

The structures appear in SMILES notation. Records with an inconclusive call do not appear. The source made the active and inactive calls. How the source made its calls: active means hit-call score of the fitted dose curve at least 0.9, where 1 is the maximum; inconclusive means response in the unintended direction; inactive means score below 0.9.

Sequence of Cytochrome P450 3A4 (Homo sapiens) (P08684 whole entry, looked up): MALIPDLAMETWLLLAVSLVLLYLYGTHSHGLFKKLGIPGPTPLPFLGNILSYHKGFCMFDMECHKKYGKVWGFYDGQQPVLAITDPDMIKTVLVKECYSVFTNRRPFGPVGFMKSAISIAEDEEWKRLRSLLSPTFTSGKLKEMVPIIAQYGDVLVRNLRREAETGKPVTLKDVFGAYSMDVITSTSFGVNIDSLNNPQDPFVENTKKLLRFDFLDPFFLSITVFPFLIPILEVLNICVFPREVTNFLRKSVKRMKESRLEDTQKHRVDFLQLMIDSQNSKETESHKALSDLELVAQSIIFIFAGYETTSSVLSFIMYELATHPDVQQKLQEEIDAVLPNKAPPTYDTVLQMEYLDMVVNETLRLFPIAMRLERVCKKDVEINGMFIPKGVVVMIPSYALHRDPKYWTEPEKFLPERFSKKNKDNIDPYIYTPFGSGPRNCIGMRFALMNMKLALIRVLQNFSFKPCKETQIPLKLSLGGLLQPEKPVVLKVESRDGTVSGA

Read-out in this experiment: Cytochrome P450 3A4 (Homo sapiens) (UniProt P08684)
The experiment in a line: CLD_CYP3A4_48hr: CellzDirect (CLD) Gene Expression Assay for xenobiotic metabolism (CYP3A4) at 48 hours (AID 2283698). On the procedure: CLD_48hr is a cell-based, multiplexed-readout assay that uses hepatocyte, a human liver primary cell, with measurements taken at 48 hours after chemical dosing in a 96-well plate.CLD_CYP3A4_48hr is one of 16 assay component(s) measured or calculated from the CLD_48hr assay. It is designed to make measurements of mRNA induction, a form of inducible reporter, as detected with chemiluminescence signals by Quantitative Nuclease Protection Assay (qNPA) technology.Data from the assay component CLD_CYP3A4_48hr was analyzed at the endpoint, CLD_CYP3A4_48hr, in the positive analysis fitting direction relative to DMSO as the negative control and baseline of activity. Using a type of inducible reporter, gain-of-signal activity can be used to understand changes in the reporter gene as they relate to the gene CYP3A4. Furthermore, this assay endpoint can be referred to as a primary readout. To generalize the intended target to other relatable targets, this assay endpoint is annotated to the cyp intended target family, where subfamily is xenobiotic metabolism.
Human hepatocyte cultures were treated daily for two consecutive days with fresh dosing solutions containing appropriate concentrations of the 320 ToxCast chemicals (chemical identities were blinded to CellzDirect and other ToxCast collaborators), vehicle control (0.2% DMSO), and positive control inducers as summarized in Table 1. Due to the large number of treatment groups and chemicals examined, the ToxCast chemicals were divided into two groups (spanning two independent cultures of hepatocytes from separate donor preparations (Hu778: ToxCast plates 1 and 2; Hu776: ToxCast plates 3 and 4). Each preparation of human hepatocyte cultures was treated with respective vehicle control, medium only control, set of six positive controls/reference chemicals for the five hepatic receptor pathways, and a subset of eight of the ToxCast chemicals (indoxacarb, pyrithiobac-sodium, norflurazon, cyhalofop-butyl, methomyl, thiram, acetochlor, and propiconazole). These replicate data, coupled with internal replicates designed within the blinded ToxCast chemical library, provided additional data to evaluate interindividual differences between hepatocyte preparations and their potential impact on chemical profiles.Cell morphology and integrity were evaluated using phase-contrast microscopy as an indicator of hepatocyte cell health (Tyson & Green, 1987). Cultures for each treatment group (i.e., media, vehicle [0.2% DMSO], positive control inducers [multiple concentrations], and the ToxCast chemicals [multiple concentrations]) were observed and cell morphology was assessed relative to vehicle control cultures at each harvest time point (0, 6, 24, or 48 h). […] Images were evaluated at the conclusion of the study to assess changes in cell integrity and account for the effects of chemical exposure on uncharacteristic changes in concentration-dependent gene expression profiles. The results from these determinations of apparent cytotoxicity were annotated (yes/no) alongside the corresponding qNPA data for reference.At the conclusion of each treatment period, hepatocyte cultures (96-well) were washed with 1 volume of HBSS, lysed by addition of 25 ul ArrayPlate lysis buffer (HTG, Tucson, AZ), and 70 ul/well of Denaturation Oil, denatured by incubation at 95C for 10 min, and frozen at approximately -70C until analysis by nuclease protection assay (qNPA) (Roberts et al., 2007). For qNPA analysis, cell lysates were thawed at 50C for approximately 30 min, qNPA probes were added, and samples were incubated at 95C for 10 min to begin the detection process by denaturing the target RNA, dissociating the duplexes and secondary structure hybridization. At the conclusion of the hybridization period, S1 nuclease reagent was added to each sample to digest all nonprotected nucleotides at 50C for 60-90 min. […]
In the case of `FC(F)C(F)(F)OCC(Cn1cncn1)c1ccc(Cl)cc1Cl` (stereo not given), the AC50 was 1.89 µM (active). Still for that read-out and setting: to `CCC(CC)Nc1c([N+](=O)[O-])cc(C)c(C)c1[N+](=O)[O-]` belongs 20 µM (active). `CCc1cnc(C2=NC(C)(C(C)C)C(=O)N2)c(C(=O)O)c1` (stereo not given): the result was inactive. Still for that read-out and setting: as for `CC[C@H](C)[C@H]1O[C@]2(C=C[C@@H]1C)C[C@@H]1C[C@@H](C/C=C(\C)[C@@H](O[C@H]3C[C@H](OC)[C@@H](O[C@H]4C[C@H](OC)[C@@H](NC)[C@H](C)O4)[C@H](C)O3)[C@@H](C)/C=C/C=C3\CO[C@@H]4[C@H](O)C(C)=C[C@@H](C(=O)O1)[C@]34O)O2`, the entry is “inactive”. In the case of `CC(C)[C@H](C(=O)O[C@H](C#N)c1cccc(Oc2ccccc2)c1)c1ccc(Cl)cc1`, the AC50 is 20 µM (active). Take `CC1=NNC(=O)N(/N=C/c2cccnc2)C1`: the call was inactive.

For the compound `CCCCN(CC)c1c([N+](=O)[O-])cc(C(F)(F)F)cc1[N+](=O)[O-]`, the AC50 is 6.48 µM (active). On the same count and under the same terms, to `Cc1nn(-c2cc(NS(C)(=O)=O)c(Cl)cc2Cl)c(=O)n1C(F)F` belongs 2.46 µM (active); to `CCOP(=O)(SC(C)CC)N1CCSC1=O` (stereo not given), 5.18 µM (active). As for `CSC1=N[C@@](C)(c2ccccc2)C(=O)N1Nc1ccccc1`, the compound was called inactive.

On to `CCCOc1nn(C(=O)NS(=O)(=O)c2ccccc2C(=O)OC)c(=O)n1C`, for which the AC50 was 36.4 µM (active).

As for `CSc1nc(NC(C)C)nc(NC(C)C)n1`, the AC50 was 3.24 µM (active). As to `CCCCOC(=O)c1ccccc1C(=O)O`, the outcome was inactive. `CC(C1CC1)C(O)(Cn1cncn1)c1ccc(Cl)cc1` (stereo not given): the AC50 is 20 µM (active). The same measure, in the same setting: to `CON=C(C(=O)OC)c1ccccc1CON=C(C)c1cccc(C(F)(F)F)c1` belongs 13.1 µM (active).

`COP(=O)(OC)OC(Br)C(Cl)(Cl)Br` (stereo not given): the compound was called inactive. For the compound `CC(C)=CC1C(C(=O)OCN2C(=O)C3=C(CCCC3)C2=O)C1(C)C` (stereo not given), the AC50 is 0.152 µM (active). In the case of `CCOP(=S)(OCC)Oc1ccc([N+](=O)[O-])cc1`, the concentration at half-maximal activity (AC50) was 2.92 µM (active). The same measure, in the same setting: as for `CCc1cccc(C)c1N(C(=O)CCl)C(C)COC` (stereo not given), the figure is 3.97 µM (active); as for `COc1cc(OC)nc(Sc2cccc(Cl)c2C(=O)O)n1`, 35.2 µM (active). Turning to `CN(C)[C@@H]1C(=O)C(C(N)=O)=C(O)[C@@]2(O)C(=O)C3=C(O)c4c(O)cccc4[C@@](C)(O)[C@H]3[C@H](O)[C@@H]12`, the result was inactive. On the same count and under the same terms, as for `COP(=O)(OC)SCn1c(=O)oc2cc(Cl)cnc21`, the entry is “inactive”.

As for `CCOP(=S)(OCC)SCCSCC`, the AC50 is 20 µM (active). Same read-out and setting: as for `CCOP(=O)(OCC)Oc1cc(C)nc(C(C)C)n1`, the figure is 20 µM (active). Same read-out and setting: as for `COc1ccc(C(=CC(=O)N2CCOCC2)c2ccc(Cl)cc2)cc1OC`, the figure is 1.9 µM (active).

Consider `CNC(=O)ON=C(C)SC`, for which the result was inactive.

`CCNc1nc(Cl)nc(NC(C)(C)C#N)n1`: the concentration at half-maximal activity (AC50) is 20 µM (active). For `C#CC(C)(C)NC(=O)c1cc(Cl)cc(Cl)c1`, the compound was called inactive. On the same count and under the same terms, as for `O=[N+]([O-])c1cc(C(F)(F)F)c(Cl)c([N+](=O)[O-])c1Nc1ncc(C(F)(F)F)cc1Cl`, the entry is “inactive”.

`CCCSP(=O)(OCC)Oc1ccc(Br)cc1Cl` (stereo not given): the AC50 was 7.57 µM (active). The same measure, in the same setting: as for `CCOP(=S)(Oc1cnc(C(C)(C)C)nc1)OC(C)C` (stereo not given), the figure is 0.383 µM (active). Consider `Nc1c(Cl)cc([N+](=O)[O-])cc1Cl`, for which the result was inactive.

For the compound `CNc1cnn(-c2cccc(C(F)(F)F)c2)c(=O)c1Cl`, the AC50 is 13.6 µM (active). The same measure, in the same setting: to `C[Si](Cn1cncn1)(c1ccc(F)cc1)c1ccc(F)cc1` belongs 0.536 µM (active). On the same count and under the same terms, as for `CN(C)C(=O)Nc1cccc(C(F)(F)F)c1`, the figure is 20 µM (active). Still for that read-out and setting: to `CC(COc1ccc(Oc2ccccc2)cc1)Oc1ccccn1` (stereo not given) belongs 3.97 µM (active); to `Cc1ccn2nc(S(=O)(=O)Nc3c(F)cccc3F)nc2n1`, 3.97 µM (active).

With `CN1COCN(Cc2cnc(Cl)s2)C1=N[N+](=O)[O-]`, the call was inactive.

As for `CN(C)NC(=O)CCC(=O)O`, the compound was classed as inactive.

On to `CCc1cccc(CC)c1N(COC)C(=O)CCl`, for which the compound was called inactive.
